# Results published in the supplement of paper PMC10037445.
# Several values for one entry are separate records, joined by “and”; a condition that tells them apart may be missing. Identical values can stand only once. The full ranking holds about 2,900 compounds; the median of “IRF Lucia reporter activity, fold change vs agonist alone” is about 0.9, and the highest 2% start at about 2.8. Only a selection was taken, and the highest values are over-represented in it overall.
# Assays:
# [1] = test system: RAW-Dual; assay: IRF Lucia reporter activity, fold change vs agonist alone; cytotoxicity flag (confluency mask): cytotoxic (confluency <70% of control); higher = enhanced IRF activity
# How it was run: (§1)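 RAW-Dual macrophages (50,000 cells/well in DMEM, 384-well plates) received 50 nL of library stock by pin tool, then a PRR agonist 1 h later, and were kept at 37 °C, 5% CO2. After 20 hours, supernatant was read for IRF by QuantiLuc luminescence and for NF-κB by QuantiBlue absorbance at 620 nm. Reporter activity is fold change over agonist-alone wells. Cytotoxic wells had IncuCyte confluency below 70% of agonist controls in both mask sets.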
# [2] = test system: RAW-Dual; assay: IRF Lucia reporter activity, fold change vs agonist alone; cytotoxicity flag (confluency mask): not cytotoxic; higher = enhanced IRF activity
# How it was run: as §1
# [3] = test system: RAW-Dual; assay: IRF Lucia reporter activity, fold change vs agonist alone; higher = enhanced IRF activity; conditions: cytotoxicity flag (confluency mask): not cytotoxic, agonist: MPLA (TLR4) […]
# How it was run: as §1
# [4] = agonist: 3'3'-cGAMP (STING) 10 ug/mL
# [5] = library stock concentration (final ~1000-fold dilution): 10 mM
smiles,measurement,setting,value
O=C(CCCCCCC(=O)N/N=C/c1ccc(N(c2ccccc2)c2ccccc2)cc1)NO (library stock concentration (final ~1000-fold dilution): 10 mM),IRF Lucia reporter activity,[1]; [4],0.0199
same,IRF Lucia reporter activity,[1]; agonist: LPS (TLR4) 0.1 ug/mL,0.533
Cc1ccc(Oc2ccnc3cc(-c4cnn(C5CCNCC5)c4)ccc23)cc1 (library stock concentration (final ~1000-fold dilution): 10 mM),IRF Lucia reporter activity,[1]; [4],0.0554
same,IRF Lucia reporter activity,[1]; agonist: LPS (TLR4) 0.1 ug/mL,0.134
CCC(C)(Nc1ccnc(-c2c[nH]c3ncccc23)n1)C(=O)NCC(F)(F)F (stereo not drawn) (library stock concentration (final ~1000-fold dilution): 10 mM),IRF Lucia reporter activity,[2]; [4],0.291
same,IRF Lucia reporter activity,[2]; agonist: LPS (TLR4) 0.1 ug/mL,0.35
CCC(C)(Nc1ccnc(-c2c[nH]c3ncccc23)n1)C(=O)NCC(F)(F)F (stereo not drawn),IRF Lucia reporter activity,[3]; [5],0.41
Cc1cc(N2CCN(C3CNC(C(=O)N4CCSC4)C3)CC2)n(-c2ccccc2)n1 (stereo not drawn),IRF Lucia reporter activity,[3]; [5],1.02
Cc1cc(N2CCN(C3CNC(C(=O)N4CCSC4)C3)CC2)n(-c2ccccc2)n1 (stereo not drawn) (library stock concentration (final ~1000-fold dilution): 10 mM),IRF Lucia reporter activity,[2]; [4],0.982
same,IRF Lucia reporter activity,[2]; agonist: LPS (TLR4) 0.1 ug/mL,1.22
Cc1ccc2nc(NCCN)c3ncc(C)n3c2c1 (library stock concentration (final ~1000-fold dilution): 10 mM),IRF Lucia reporter activity,[2]; [4],2.21
same,IRF Lucia reporter activity,[2]; agonist: LPS (TLR4) 0.1 ug/mL,3.5
same,IRF Lucia reporter activity,[1]; agonist: LPS (TLR4) 0.1 ug/mL,0.0229 and 0.0291
CCOc1nc2cccc(C(=O)OCc3oc(=O)oc3C)c2n1Cc1ccc(-c2ccccc2-c2nc(=O)o[nH]2)cc1 (library stock concentration (final ~1000-fold dilution): 10 mM),IRF Lucia reporter activity,[2]; [4],1.04
same,IRF Lucia reporter activity,[2]; agonist: LPS (TLR4) 0.1 ug/mL,1.16
CCOc1nc2cccc(C(=O)OCc3oc(=O)oc3C)c2n1Cc1ccc(-c2ccccc2-c2nc(=O)o[nH]2)cc1,IRF Lucia reporter activity,[3]; [5],1.16
CNS(=O)(=O)CC1CCC(N(C)c2ncnc3[nH]ccc23)CC1.O=C(O)/C=C\C(=O)O (stereo not drawn) (library stock concentration (final ~1000-fold dilution): 10 mM),IRF Lucia reporter activity,[2]; [4],0.106
same,IRF Lucia reporter activity,[2]; agonist: LPS (TLR4) 0.1 ug/mL,0.264
O=c1cc(-c2cccc3c2Sc2ccccc2S3)oc(N2CCOCC2)c1 (library stock concentration (final ~1000-fold dilution): 10 mM),IRF Lucia reporter activity,[2]; [4],0.647
same,IRF Lucia reporter activity,[2]; agonist: LPS (TLR4) 0.1 ug/mL,5.22
CC1CN(CC(=O)Nc2ccc3c(c2)Cc2cccc(-c4cc(=O)cc(N5CCOCC5)o4)c2S3)CC(C)O1 (stereo not drawn) (library stock concentration (final ~1000-fold dilution): 10 mM),IRF Lucia reporter activity,[2]; [4],0.508
same,IRF Lucia reporter activity,[2]; agonist: LPS (TLR4) 0.1 ug/mL,6.62
O=c1cc(-c2cccc3c2Sc2ccccc2S3)oc(N2CCOCC2)c1,IRF Lucia reporter activity,[3]; [5],6.25
O=c1cc(N2CCOCC2)oc2c1ccc1ccccc12,IRF Lucia reporter activity,[3]; library stock concentration (final ~1000-fold dilution): 2 mM,1.15
O=c1cc(N2CCOCC2)oc2c(-c3ccc4c(c3)OCCO4)csc12 (library stock concentration (final ~1000-fold dilution): 10 mM),IRF Lucia reporter activity,[2]; [4],0.12
same,IRF Lucia reporter activity,[2]; agonist: LPS (TLR4) 0.1 ug/mL,0.269
CC1CN(CC(=O)Nc2ccc3c(c2)Cc2cccc(-c4cc(=O)cc(N5CCOCC5)o4)c2S3)CC(C)O1 (stereo not drawn),IRF Lucia reporter activity,[3]; [5],5.96
O=c1cc(N2CCOCC2)oc2c1ccc1ccccc12 (library stock concentration (final ~1000-fold dilution): 2 mM),IRF Lucia reporter activity,[2]; [4],0.778
same,IRF Lucia reporter activity,[2]; agonist: LPS (TLR4) 0.1 ug/mL,1.01
CC1(c2cc(-c3cncnc3)c(F)cc2F)CCSC(N)=N1 (stereo not drawn),IRF Lucia reporter activity,[3]; [5],0.717
CC1(c2cc(-c3cncnc3)c(F)cc2F)CCSC(N)=N1 (stereo not drawn) (library stock concentration (final ~1000-fold dilution): 10 mM),IRF Lucia reporter activity,[2]; [4],0.823
same,IRF Lucia reporter activity,[2]; agonist: LPS (TLR4) 0.1 ug/mL,0.805
CCC(C)Nc1cc(C(=O)NC2CC3CCC(C2)N3c2ccc(C(=O)C3CC3)cn2)c(C)cc1C(N)=O (stereo not drawn),IRF Lucia reporter activity,[3]; [5],0.838
CCC(C)Nc1cc(C(=O)NC2CC3CCC(C2)N3c2ccc(C(=O)C3CC3)cn2)c(C)cc1C(N)=O (stereo not drawn) (library stock concentration (final ~1000-fold dilution): 10 mM),IRF Lucia reporter activity,[2]; [4],0.482
same,IRF Lucia reporter activity,[2]; agonist: LPS (TLR4) 0.1 ug/mL,0.924
C[N+]1(C)C2CCC1CC(OC(=O)C(O)c1ccccc1)C2 (stereo not drawn) (library stock concentration (final ~1000-fold dilution): 10 mM),IRF Lucia reporter activity,[2]; [4],1.01
same,IRF Lucia reporter activity,[2]; agonist: LPS (TLR4) 0.1 ug/mL,1.29
CN1CCC(COc2cnc(-c3cccc(Cn4nc(-c5cccc(C#N)c5)ccc4=O)c3)nc2)CC1,IRF Lucia reporter activity,[3]; [5],1.37
CCn1c(=O)c(-c2cc(NC(=O)Nc3ccccc3)c(F)cc2Br)cc2cnc(NC)cc21 (library stock concentration (final ~1000-fold dilution): 10 mM),IRF Lucia reporter activity,[2]; [4],0.671
same,IRF Lucia reporter activity,[2]; agonist: LPS (TLR4) 0.1 ug/mL,0.268
CC(C)=CCC[C@](C)(O[C@@H]1O[C@H](CO)[C@@H](O)C(O)[C@H]1O)[C@H]1CC[C@]2(C)[C@H]1[C@H](O)CC1[C@@]3(C)CC[C@H](O)C(C)(C)[C@@H]3[C@@H](O[C@@H]3O[C@H](CO)[C@@H](O)[C@H](O)[C@H]3O[C@@H]3O[C@@H](C)[C@H](O)[C@@H](O)[C@H]3O)C[C@]12C (stereo partly drawn) (library stock concentration (final ~1000-fold dilution): 10 mM),IRF Lucia reporter activity,[2]; [4],1.16
same,IRF Lucia reporter activity,[2]; agonist: LPS (TLR4) 0.1 ug/mL,1.03
N#Cc1ccc(-c2c(-c3ncn[nH]3)sc(N3CCOCC3)c2C#N)c(F)c1 (library stock concentration (final ~1000-fold dilution): 10 mM),IRF Lucia reporter activity,[2]; [4],0.455
same,IRF Lucia reporter activity,[2]; agonist: LPS (TLR4) 0.1 ug/mL,10.2
O=C(Nc1ccc(OC(F)(F)Cl)cc1)c1cnc(N2CCC(O)C2)c(-c2ccn[nH]2)c1 (stereo not drawn) (library stock concentration (final ~1000-fold dilution): 10 mM),IRF Lucia reporter activity,[2]; [4],0.296
same,IRF Lucia reporter activity,[2]; agonist: LPS (TLR4) 0.1 ug/mL,1.27
CN1CCC(CNc2ccc3ncc(-c4cccc(OC(F)(F)F)c4)n3n2)CC1 (library stock concentration (final ~1000-fold dilution): 10 mM),IRF Lucia reporter activity,[2]; [4],1.03
same,IRF Lucia reporter activity,[2]; agonist: LPS (TLR4) 0.1 ug/mL,0.089
CCS(=O)(=O)O.COC(=O)c1ccc2c(c1)NC(=O)/C2=C(\Nc1ccc(N(C)C(=O)CN2CCN(C)CC2)cc1)c1ccccc1 (library stock concentration (final ~1000-fold dilution): 10 mM),IRF Lucia reporter activity,[2]; [4],0.0841
same,IRF Lucia reporter activity,[2]; agonist: LPS (TLR4) 0.1 ug/mL,0.246
OCCn1cc(-c2ccc3c(c2)CC/C3=N\O)c(-c2ccncc2)n1 (library stock concentration (final ~1000-fold dilution): 10 mM),IRF Lucia reporter activity,[2]; [4],0.614
same,IRF Lucia reporter activity,[2]; agonist: LPS (TLR4) 0.1 ug/mL,0.658
COC(=O)C(CC(C)C)NC(=O)c1ccc(NCC(N)CS)cc1-c1cccc2ccccc12.O=C(O)C(F)(F)F (stereo not drawn),IRF Lucia reporter activity,[3]; [5],0.882
COc1ccc2cc(-c3[nH]c(-c4ccc(S(C)=O)cc4)nc3-c3ccncc3)ccc2c1 (stereo not drawn) (library stock concentration (final ~1000-fold dilution): 10 mM),IRF Lucia reporter activity,[2]; [4],0.0441
same,IRF Lucia reporter activity,[2]; agonist: LPS (TLR4) 0.1 ug/mL,0.466
Cc1ccc(Nc2nccc(N(C)c3ccc4c(C)n(C)nc4c3)n2)cc1S(N)(=O)=O.Cl,IRF Lucia reporter activity,[3]; [5],0.646
Cc1ccc(Nc2nccc(N(C)c3ccc4c(C)n(C)nc4c3)n2)cc1S(N)(=O)=O.Cl (library stock concentration (final ~1000-fold dilution): 10 mM),IRF Lucia reporter activity,[2]; [4],0.0722
same,IRF Lucia reporter activity,[2]; agonist: LPS (TLR4) 0.1 ug/mL,0.446
N#Cc1ccc2[nH]c(O)c(-c3ccc(CN4CCOCC4)cn3)c2c1 (library stock concentration (final ~1000-fold dilution): 10 mM),IRF Lucia reporter activity,[2]; [4],0.996
same,IRF Lucia reporter activity,[2]; agonist: LPS (TLR4) 0.1 ug/mL,0.903
N#Cc1ccc2[nH]c(O)c(-c3ccc(CN4CCOCC4)cn3)c2c1,IRF Lucia reporter activity,[3]; [5],1.01
COc1ccc2cc(-c3[nH]c(-c4ccc(S(C)=O)cc4)nc3-c3ccncc3)ccc2c1 (stereo not drawn),IRF Lucia reporter activity,[3]; [5],0.798
CN1CCC(COc2cnc(-c3cccc(Cn4nc(-c5cccc(C#N)c5)ccc4=O)c3)nc2)CC1 (library stock concentration (final ~1000-fold dilution): 10 mM),IRF Lucia reporter activity,[2]; [4],0.676
same,IRF Lucia reporter activity,[2]; agonist: LPS (TLR4) 0.1 ug/mL,3.96
Cc1nnc(NC(=O)c2nc(S(=O)(=O)Cc3ccc(F)cc3)ncc2Cl)s1 (library stock concentration (final ~1000-fold dilution): 10 mM),IRF Lucia reporter activity,[2]; [4],0.0452
same,IRF Lucia reporter activity,[2]; agonist: LPS (TLR4) 0.1 ug/mL,0.308
N#Cc1cccc(-c2c[nH]c3ncnc(N4CCOCC4)c23)c1 (library stock concentration (final ~1000-fold dilution): 10 mM),IRF Lucia reporter activity,[2]; [4],0.11
same,IRF Lucia reporter activity,[2]; agonist: LPS (TLR4) 0.1 ug/mL,0.291
NC1C(O)OC(CO)C(O)C1O (stereo not drawn) (library stock concentration (final ~1000-fold dilution): 10 mM),IRF Lucia reporter activity,[2]; [4],0.143
same,IRF Lucia reporter activity,[2]; agonist: LPS (TLR4) 0.1 ug/mL,0.267
CCCCCCCCCCCCCC(=S)NCCCCC(NC(=O)OCc1ccccc1)C(=O)Nc1ccccc1 (stereo not drawn) (library stock concentration (final ~1000-fold dilution): 10 mM),IRF Lucia reporter activity,[2]; [4],0.949
same,IRF Lucia reporter activity,[2]; agonist: LPS (TLR4) 0.1 ug/mL,1.09
CN(C)CCOc1ccc(-c2nc(-c3ccncc3)c(-c3ccc4c(c3)CC/C4=N\O)[nH]2)cc1 (library stock concentration (final ~1000-fold dilution): 10 mM),IRF Lucia reporter activity,[2]; [4],0.992
same,IRF Lucia reporter activity,[2]; agonist: LPS (TLR4) 0.1 ug/mL,3.04
OCCn1cc(-c2ccc3c(c2)CC/C3=N\O)c(-c2ccncc2)n1,IRF Lucia reporter activity,[3]; [5],0.784
COC(=O)C(CC(C)C)NC(=O)c1ccc(NCC(N)CS)cc1-c1cccc2ccccc12.O=C(O)C(F)(F)F (stereo not drawn) (library stock concentration (final ~1000-fold dilution): 10 mM),IRF Lucia reporter activity,[2]; [4],0.0714
same,IRF Lucia reporter activity,[2]; agonist: LPS (TLR4) 0.1 ug/mL,0.736
CC(C)CCn1c(CN2CCN(C(=O)C3CC3)CC2)nc2c1c(=O)n(C)c(=O)n2C (library stock concentration (final ~1000-fold dilution): 10 mM),IRF Lucia reporter activity,[2]; [4],0.987
same,IRF Lucia reporter activity,[2]; agonist: LPS (TLR4) 0.1 ug/mL,0.989
C[N+]1(C)C2CCC1CC(OC(=O)C(O)c1ccccc1)C2 (stereo not drawn),IRF Lucia reporter activity,[3]; [5],0.953
CN(C)CCOc1ccc(-c2nc(-c3ccncc3)c(-c3ccc4c(c3)CC/C4=N\O)[nH]2)cc1,IRF Lucia reporter activity,[3]; [5],1.04
CCS(=O)(=O)O.COC(=O)c1ccc2c(c1)NC(=O)/C2=C(\Nc1ccc(N(C)C(=O)CN2CCN(C)CC2)cc1)c1ccccc1,IRF Lucia reporter activity,[3]; [5],0.215
CN1CCC(CNc2ccc3ncc(-c4cccc(OC(F)(F)F)c4)n3n2)CC1,IRF Lucia reporter activity,[3]; [5],1.07
